According to PubChem BioAssay (NCI):
Several values for one entry are separate records, joined by “and”; a condition that tells them apart may be missing. Equal values may be shown once. About 83,000 compounds went through this panel and 20% of them were active in at least one assay; those are over-represented in the sample as a whole.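 48-hour exposure, single concentration, 96-well plates; percent growth endpoint where 0 means no net growth. Active: below 10.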 Activity calls are given as the source filed them.

tested on: SR leukemia; assay: NCI-60 one-dose screen, 48 h (100 = growth as untreated, 0 = no growth, -100 = all killed); settings: 10 µM unless noted

Row | Structure (SMILES) | growth
1 | CCc1cc(C)cc(O)c1 | 102% (inactive)
2 | NN1CCOC(c2ccccc2)C1 (configuration not stated) | 29.8% (inactive)
3 | ClCCOCCOc1ccc(C2CCCCC2)cc1 | 98.5% (inactive)
4 | O=c1n(CC2CO2)c(=O)n(CC2CO2)c(=O)n1CC1CO1 (configuration not stated) | 17.8% (inactive)
5 | Cc1ccc(S(=O)(=O)c2ccccc2)cc1 | 34.7% (inactive)
6 | c1ccc(CNCCNCc2ccccc2)cc1 | 95.3% (inactive)
7 | Cc1cc2ccccc2cn1 | 109% (inactive)
8 | CCCCCCCCCCCCCCCc1ccc(N)c(OC2OC(CO)C(O)C(O)C2O)c1 (configuration not stated) | 40.2% (inactive)
9 | O=C(O)CCCl | 83.7% (inactive)
10 | C#CCOC(=O)Nc1ccccc1 | 111% (inactive)
11 | CC(C)C(C)(C)c1ccc(O)cc1 | 97.8% (inactive)
12 | CC1(C)COC(=S)N1 | 93.8% (inactive)
13 | CCOC(=O)c1c(C)cc(=O)oc1C | 92% (inactive)
14 | CC[C@H](CC[C@@H](C)[C@H]1CC[C@H]2[C@@H]3CC=C4C[C@@H](O)CC[C@]4(C)[C@H]3CC[C@]12C)C(C)C | 109% (inactive) and 101% (inactive)
15 | CN1CNC(=O)NC1 | 106% (inactive) and 79.6% (inactive)
16 | CC1CCC2(OC1)OC1CC3C4CC=C5CC(O)CCC5(C)C4CCC3(C)C1C2C (configuration not stated) | 29.7% (inactive)

Row | Structure (SMILES) | growth
17 | Nc1nc(N)c2[nH]cnc2n1 | 93% (inactive)
18 | Cn1cnc([N+](=O)[O-])c1Sc1ncn[nH]1 | 126% (inactive)
19 | O=c1[nH]cnc2c1ncn2C1OC(CO)C(O)C1O (configuration not stated) | 106% (inactive) and 83.5% (inactive) and 88.4% (inactive)
20 | CC(=O)OCC1OC(OC(C)=O)C(OC(C)=O)C(OC(C)=O)C1OC(C)=O (configuration not stated) | 98.1% (inactive) and 93.6% (inactive)
21 | O=C1c2c(O)ccc(O)c2C(=O)c2c(NCCNCCO)ccc(NCCNCCO)c21 | -12.7% (active)
22 | c1ccc(-c2nc3ccccc3s2)cc1 | 103% (inactive)
23 | CCCCCCCCCCCCCCCCC(C(=O)O)C(O)(CC(=O)O)C(=O)O (configuration not stated) | 90.8% (inactive) and 1.12% (active)
24 | Nc1cc(N)c(N)cc1N | -7.21% (active)
25 | O=[N+]([O-])c1cccc(SSc2cccc([N+](=O)[O-])c2)c1 | 81% (inactive)
26 | Oc1ccc(Cc2ccccc2Cl)c(O)c1 | 95.7% (inactive)
27 | OCCN1CCCCCCC1 | 109% (inactive)
28 | CC1CCC(C(C)C)C(NNC(N)=O)C1 (configuration not stated) | 100% (inactive)
29 | Fc1ccc([I+]c2ccc(F)cc2)cc1 | 38.6% (inactive)
30 | CC1=C/C(O)CC(=O)Cc2nc(co2)C(=O)N2CCC=C2C(=O)OC(C(C)C)C(C)/C=C\C(=O)NC/C=C\1 (configuration not stated) | 17.9% (inactive)
31 | COc1ccc2cc1Oc1ccc(cc1)C[C@H]1c3cc(c(OC)cc3CCN1C)Oc1c(OC)c(OC)cc3c1[C@H](C2)N(C)CC3 | -7.9% (active)
32 | O=C1OC(c2ccccc2)=N/C1=C\c1ccccc1 | 108% (inactive)
